# The supplement of paper PMC10849652
# Of roughly 7,900 targets only a part is listed; those with a hit were picked by preference. About 0.6% of all pairs of compound and target were hits. Unmarked numbers belong to inactive results.
# Assays:
# Test in all cases: log2 fold change, soluble protein after heating vs DMSO (PISA); higher = thermal stabilisation; K562 cells, 10 uM, 30 min; active = over 0.2 and 3.5 SD of the protein, either way, in both replicates (recomputed)
# bafetinib = compound: Cc1ccc(NC(=O)c2ccc(CN3CC[C@H](N(C)C)C3)c(C(F)(F)F)c2)cc1Nc1nccc(-c2cncnc2)n1 [bafetinib]
# Summary of the method: (§1)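 Soluble protein was defined as the supernatant after 21,000xg for 90 min. It came from K562 cells at 2×10^6 cells/mL given 10 μM compound for 30 min, heated in aliquots for 3 min across 48°C-58°C, pooled, and extracted in PBS with 0.5% NP-40 at 4°C, and was quantified by TMTpro 16plex LC-MS/MS with equalised channel sums. Thermal stability against control samples, from duplicates, is reported as log2 fold change.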
# nilotinib = compound: Cc1cn(-c2cc(NC(=O)c3ccc(C)c(Nc4nccc(-c5cccnc5)n4)c3)cc(C(F)(F)F)c2)cn1 [nilotinib]
# Summary of the method: as §1
# [1] = compound: Cc1nc(Nc2n[nH]c3c2CN(C(=O)N[C@H](CN(C)C)c2ccccc2)C3(C)C)c2sccc2n1
# Summary of the method: as §1
# dasatinib = compound: Cc1nc(Nc2ncc(C(=O)Nc3c(C)cccc3Cl)s2)cc(N2CCN(CCO)CC2)n1 [dasatinib]
# Summary of the method: as §1
# [2] = compound: Cc1ncc(-c2ccnc(Nc3ccc(S(C)(=O)=O)cc3)n2)n1C(C)C
# Summary of the method: as §1
# [3] = compound: Cn1cc(-c2ccc3c(c2)CCN3C(=O)Cc2cccc(C(F)(F)F)c2)c2c(N)ncnc21
# Summary of the method: as §1
# [4] = compound: Cn1cc(-c2ccc3nnc(C(F)(F)c4ccc5ncccc5c4)n3n2)cn1
# Summary of the method: as §1
# tipifarnib = compound: Cn1cncc1[C@@](N)(c1ccc(Cl)cc1)c1ccc2c(c1)c(-c1cccc(Cl)c1)cc(=O)n2C [tipifarnib]
# Summary of the method: as §1
# mubritinib = compound: FC(F)(F)c1ccc(/C=C/c2nc(COc3ccc(CCCCn4ccnn4)cc3)co2)cc1 [mubritinib]
# Summary of the method: as §1
# [5] = compound: NC(=O)Nc1cc(-c2cccc(F)c2)sc1C(=O)N[C@H]1CCCNC1
# Summary of the method: as §1
# [6] = compound: NC(=O)c1cnc(N[C@@H]2CCCC[C@@H]2N)nc1Nc1cccc(-n2nccn2)c1
# Summary of the method: as §1
# [7] = compound: NC1(c2ccc(-c3nc4ccn5c(=O)[nH]nc5c4cc3-c3ccccc3)cc2)CCC1
# Summary of the method: as §1
# [8] = compound: NCC(=O)Nc1ccc(-n2nc(C(F)(F)F)cc2-c2ccc3c(ccc4ccccc43)c2)cc1
# Summary of the method: as §1
# entinostat = compound: Nc1ccccc1NC(=O)c1ccc(CNC(=O)OCc2cccnc2)cc1 [entinostat]
# Summary of the method: as §1
# citarinostat = compound: O=C(CCCCCCNC(=O)c1cnc(N(c2ccccc2)c2ccccc2Cl)nc1)NO [citarinostat]
# Summary of the method: as §1
# silmitasertib = compound: O=C(O)c1ccc2c(c1)nc(Nc1cccc(Cl)c1)c1ccncc12 [silmitasertib]
# Summary of the method: as §1
# [9] = compound: O=C1NC(=O)C(c2cnc3ccccn23)=C1c1cn2c3c(cc(F)cc13)CN(C(=O)N1CCCCC1)CC2
# Summary of the method: as §1
# [10] = compound: c1cc(OCCN2CCCCC2)cc(-c2n[nH]c3ccc(-c4nnc[nH]4)cc23)c1
# Summary of the method: as §1
# [11] = compound: Cc1cccc(CC(=O)N2CCc3c2ccc(-c2cn(C)c4ncnc(N)c24)c3F)n1
# Summary of the method: as §1
# vorinostat = compound: O=C(CCCCCCC(=O)Nc1ccccc1)NO [vorinostat]
# Summary of the method: as §1
# Chain of UniProt P25774 (P25774 whole entry, looked up): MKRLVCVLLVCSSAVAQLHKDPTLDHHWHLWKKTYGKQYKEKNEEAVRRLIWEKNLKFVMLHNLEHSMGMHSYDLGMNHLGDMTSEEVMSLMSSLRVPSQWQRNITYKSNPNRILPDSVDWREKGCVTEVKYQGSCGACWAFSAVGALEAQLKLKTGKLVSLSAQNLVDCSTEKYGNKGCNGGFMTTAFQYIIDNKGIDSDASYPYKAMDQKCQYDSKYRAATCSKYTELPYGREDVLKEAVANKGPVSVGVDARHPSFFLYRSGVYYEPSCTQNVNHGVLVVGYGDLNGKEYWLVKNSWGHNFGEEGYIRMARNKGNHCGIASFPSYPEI
# Chain of UniProt Q5JWR5 (Q5JWR5 whole entry, looked up): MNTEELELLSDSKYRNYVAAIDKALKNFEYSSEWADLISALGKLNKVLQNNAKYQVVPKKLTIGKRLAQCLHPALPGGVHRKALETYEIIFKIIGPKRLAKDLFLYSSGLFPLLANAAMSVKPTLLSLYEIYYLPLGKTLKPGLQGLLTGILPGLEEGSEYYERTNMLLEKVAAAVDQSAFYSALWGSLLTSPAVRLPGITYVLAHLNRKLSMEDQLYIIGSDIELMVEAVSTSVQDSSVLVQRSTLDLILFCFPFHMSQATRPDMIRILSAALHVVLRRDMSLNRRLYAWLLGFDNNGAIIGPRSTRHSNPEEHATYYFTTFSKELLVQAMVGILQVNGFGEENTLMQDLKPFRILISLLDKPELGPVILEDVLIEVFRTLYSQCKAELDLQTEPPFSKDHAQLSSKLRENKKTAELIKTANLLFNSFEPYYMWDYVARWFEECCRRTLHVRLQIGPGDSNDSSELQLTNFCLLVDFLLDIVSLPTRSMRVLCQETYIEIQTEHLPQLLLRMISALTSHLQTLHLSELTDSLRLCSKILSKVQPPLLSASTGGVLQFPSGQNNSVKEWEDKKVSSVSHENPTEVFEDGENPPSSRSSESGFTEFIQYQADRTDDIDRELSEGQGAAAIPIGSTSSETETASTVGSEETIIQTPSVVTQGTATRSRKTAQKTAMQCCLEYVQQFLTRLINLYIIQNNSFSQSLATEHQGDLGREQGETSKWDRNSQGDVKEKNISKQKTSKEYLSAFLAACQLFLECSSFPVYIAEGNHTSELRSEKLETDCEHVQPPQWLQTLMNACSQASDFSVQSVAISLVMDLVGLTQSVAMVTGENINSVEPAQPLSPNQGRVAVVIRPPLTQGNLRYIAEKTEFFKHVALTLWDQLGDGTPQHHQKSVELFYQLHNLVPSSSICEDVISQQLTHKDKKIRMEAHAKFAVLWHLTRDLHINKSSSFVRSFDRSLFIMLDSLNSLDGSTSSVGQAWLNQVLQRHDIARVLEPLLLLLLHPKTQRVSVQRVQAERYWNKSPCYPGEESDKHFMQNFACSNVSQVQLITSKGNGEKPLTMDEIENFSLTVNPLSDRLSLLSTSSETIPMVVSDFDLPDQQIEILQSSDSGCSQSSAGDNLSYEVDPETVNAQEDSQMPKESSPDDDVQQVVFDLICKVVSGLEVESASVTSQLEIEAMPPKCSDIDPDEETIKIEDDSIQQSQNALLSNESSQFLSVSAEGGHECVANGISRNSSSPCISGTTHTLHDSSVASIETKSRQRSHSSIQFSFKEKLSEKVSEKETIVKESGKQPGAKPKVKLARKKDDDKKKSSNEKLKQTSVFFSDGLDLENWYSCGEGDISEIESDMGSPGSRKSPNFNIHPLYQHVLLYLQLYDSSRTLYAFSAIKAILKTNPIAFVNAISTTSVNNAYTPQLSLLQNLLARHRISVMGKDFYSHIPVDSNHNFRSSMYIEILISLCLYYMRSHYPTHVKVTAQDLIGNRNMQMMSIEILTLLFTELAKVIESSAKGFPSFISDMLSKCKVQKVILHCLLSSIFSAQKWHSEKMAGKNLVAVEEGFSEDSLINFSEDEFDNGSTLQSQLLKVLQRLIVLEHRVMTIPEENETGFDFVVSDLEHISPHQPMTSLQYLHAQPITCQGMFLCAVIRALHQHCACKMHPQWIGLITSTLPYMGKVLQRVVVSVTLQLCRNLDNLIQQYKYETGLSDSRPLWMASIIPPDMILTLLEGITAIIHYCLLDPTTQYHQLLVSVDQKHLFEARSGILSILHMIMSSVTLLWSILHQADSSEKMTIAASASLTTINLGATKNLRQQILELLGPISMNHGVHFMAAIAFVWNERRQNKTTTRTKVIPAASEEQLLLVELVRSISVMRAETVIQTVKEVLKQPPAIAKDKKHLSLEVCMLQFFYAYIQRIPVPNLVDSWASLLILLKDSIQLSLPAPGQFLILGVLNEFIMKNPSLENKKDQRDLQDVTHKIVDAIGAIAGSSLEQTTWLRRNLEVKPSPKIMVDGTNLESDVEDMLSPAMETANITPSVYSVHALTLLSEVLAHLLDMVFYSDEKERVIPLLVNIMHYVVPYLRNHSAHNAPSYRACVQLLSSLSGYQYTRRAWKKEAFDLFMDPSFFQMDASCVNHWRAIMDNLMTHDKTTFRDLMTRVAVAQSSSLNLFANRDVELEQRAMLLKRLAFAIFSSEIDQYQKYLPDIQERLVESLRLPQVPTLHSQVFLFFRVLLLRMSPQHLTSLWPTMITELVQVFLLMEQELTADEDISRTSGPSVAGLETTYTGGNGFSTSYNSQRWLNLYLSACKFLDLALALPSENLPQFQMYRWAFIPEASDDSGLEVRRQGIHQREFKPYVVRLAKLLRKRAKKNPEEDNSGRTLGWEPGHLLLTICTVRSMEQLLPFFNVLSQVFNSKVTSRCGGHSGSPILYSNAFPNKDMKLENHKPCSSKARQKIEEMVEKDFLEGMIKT
# Chain of UniProt Q9Y6B2 (Q9Y6B2 whole entry, looked up): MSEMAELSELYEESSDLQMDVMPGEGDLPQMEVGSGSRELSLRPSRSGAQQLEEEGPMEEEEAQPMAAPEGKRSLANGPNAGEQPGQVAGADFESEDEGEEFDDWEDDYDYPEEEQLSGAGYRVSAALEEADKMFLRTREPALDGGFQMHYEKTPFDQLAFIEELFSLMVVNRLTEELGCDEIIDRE
# Chain of UniProt Q96FC9 (Q96FC9 whole entry, looked up): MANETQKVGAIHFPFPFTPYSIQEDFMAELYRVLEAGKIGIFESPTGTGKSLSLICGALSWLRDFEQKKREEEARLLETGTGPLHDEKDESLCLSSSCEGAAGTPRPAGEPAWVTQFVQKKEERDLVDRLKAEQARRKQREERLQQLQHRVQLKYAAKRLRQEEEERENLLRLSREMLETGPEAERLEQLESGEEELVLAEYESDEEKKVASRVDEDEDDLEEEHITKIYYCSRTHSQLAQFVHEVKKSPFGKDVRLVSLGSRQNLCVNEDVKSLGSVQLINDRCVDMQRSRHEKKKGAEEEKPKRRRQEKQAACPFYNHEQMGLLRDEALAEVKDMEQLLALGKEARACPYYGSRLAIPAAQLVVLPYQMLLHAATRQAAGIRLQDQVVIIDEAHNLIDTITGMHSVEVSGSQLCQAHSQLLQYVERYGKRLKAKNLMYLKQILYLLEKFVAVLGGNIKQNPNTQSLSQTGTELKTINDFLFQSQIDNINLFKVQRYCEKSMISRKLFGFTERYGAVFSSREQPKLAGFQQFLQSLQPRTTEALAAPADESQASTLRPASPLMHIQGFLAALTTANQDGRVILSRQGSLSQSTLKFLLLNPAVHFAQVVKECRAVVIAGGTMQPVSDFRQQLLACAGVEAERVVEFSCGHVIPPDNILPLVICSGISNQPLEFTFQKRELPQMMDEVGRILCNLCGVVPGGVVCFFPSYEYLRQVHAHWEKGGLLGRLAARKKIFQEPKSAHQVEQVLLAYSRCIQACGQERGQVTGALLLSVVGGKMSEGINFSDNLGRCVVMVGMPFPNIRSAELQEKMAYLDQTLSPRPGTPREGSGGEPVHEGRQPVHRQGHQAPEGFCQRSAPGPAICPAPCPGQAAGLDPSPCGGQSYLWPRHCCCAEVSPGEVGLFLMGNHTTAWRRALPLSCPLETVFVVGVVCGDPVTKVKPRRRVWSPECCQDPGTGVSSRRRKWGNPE
# Chain of UniProt Q9NQZ7 (Q9NQZ7 whole entry, looked up): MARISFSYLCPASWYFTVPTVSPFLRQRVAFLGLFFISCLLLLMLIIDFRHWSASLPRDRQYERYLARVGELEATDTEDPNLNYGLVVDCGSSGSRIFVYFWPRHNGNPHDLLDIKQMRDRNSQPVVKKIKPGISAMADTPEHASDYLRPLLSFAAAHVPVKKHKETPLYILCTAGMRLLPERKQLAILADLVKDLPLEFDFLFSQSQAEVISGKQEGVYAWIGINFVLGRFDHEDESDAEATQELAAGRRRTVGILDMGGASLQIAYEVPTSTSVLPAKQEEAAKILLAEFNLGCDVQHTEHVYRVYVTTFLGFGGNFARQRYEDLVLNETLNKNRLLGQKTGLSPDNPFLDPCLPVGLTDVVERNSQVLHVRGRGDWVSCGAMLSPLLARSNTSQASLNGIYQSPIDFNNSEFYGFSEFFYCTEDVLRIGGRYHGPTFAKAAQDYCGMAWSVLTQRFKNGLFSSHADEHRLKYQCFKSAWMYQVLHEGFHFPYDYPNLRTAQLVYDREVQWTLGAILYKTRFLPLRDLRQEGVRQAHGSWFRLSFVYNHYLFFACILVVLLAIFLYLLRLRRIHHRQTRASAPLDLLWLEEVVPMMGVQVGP
# Chain of UniProt O75822 (O75822 whole entry, looked up): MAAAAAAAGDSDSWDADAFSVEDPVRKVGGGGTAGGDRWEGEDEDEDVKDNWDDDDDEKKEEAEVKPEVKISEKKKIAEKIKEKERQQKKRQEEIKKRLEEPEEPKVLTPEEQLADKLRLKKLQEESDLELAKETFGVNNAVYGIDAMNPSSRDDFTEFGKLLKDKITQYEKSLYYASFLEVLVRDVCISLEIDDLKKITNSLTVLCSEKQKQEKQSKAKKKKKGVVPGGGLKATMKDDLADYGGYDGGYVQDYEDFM
# Chain of UniProt O60573 (O60573 whole entry, looked up): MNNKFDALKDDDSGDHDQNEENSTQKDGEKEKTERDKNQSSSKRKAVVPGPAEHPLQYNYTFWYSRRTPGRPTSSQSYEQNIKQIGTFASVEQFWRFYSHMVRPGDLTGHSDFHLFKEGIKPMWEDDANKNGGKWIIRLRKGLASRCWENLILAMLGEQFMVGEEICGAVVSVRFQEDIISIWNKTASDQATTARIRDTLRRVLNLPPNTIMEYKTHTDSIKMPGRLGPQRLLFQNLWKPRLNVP
Target,log2 fold change (bafetinib),log2 fold change (nilotinib),log2 fold change [1],log2 fold change (dasatinib),log2 fold change [2],log2 fold change [3],log2 fold change [4],log2 fold change (tipifarnib),log2 fold change (mubritinib),log2 fold change [5],log2 fold change [6],log2 fold change [7],log2 fold change [8],log2 fold change (entinostat),log2 fold change (citarinostat),log2 fold change (silmitasertib),log2 fold change [9],log2 fold change [10],log2 fold change [11],log2 fold change (vorinostat)
EIF4E2 (UniProt O60573),-0.055,-0.094,-0.052,-0.232,-0.004,0.082,-0.059,-0.127,0.035,0.054,-0.015,0.085,-0.048,0.075,0.245,0.019,0.003,0.079,,
DEGS1 (UniProt O15121),-0.032,0.04,-0.021,-0.1,-0.031,-0.07,,-0.026,0.087,-0.101,0.249,0.086,-0.169,-0.006,0.109,-0.053,-0.003,-0.063,-0.029,0.077
ECPAS (UniProt Q5VYK3),0.031,-0.067,-0.038,-0.255 (active),0.077,-0.011,-0.043,-0.202,0.021,-0.009,-0.024,-0.169,-0.035,0.073,0.08,0.071,-0.038,-0.032,0.105,0.077
DCAF4 (UniProt Q8WV16),,-0.204,-0.007,0.11,-0.093,,0.079,,0.094,-0.046,,-0.127,,0.005,-0.1,0.066,-0.096,-0.094,-0.423 (active),0.238
DCP2 (UniProt Q8IU60),,,,0.02,,-0.021,-0.033,-0.112,,-0.076,0.009,,-0.079,0.048,,,0.048,,,
EID1 (UniProt Q9Y6B2),,-0.022,-0.084,,-0.032,,,-0.097,0.208,-0.078,,-0.055,,0.086,,-0.156,-0.652,,-0.438,-0.457
DDX11 (UniProt Q96FC9),-0.012,0.098,0.033,0.061,0.098,,-0.132,0.005,-0.015,-0.1,-0.099,-0.061,0.032,-0.009,,0.191,-0.007,,,
EZH2 isoform 2 (UniProt Q15910),0.146,,,-0.113,,0.055,,-0.021,-0.097,0.316,-0.004,0.342,0.33,-0.039,,0.046,-0.118,,,
DOP1A (UniProt Q5JWR5),-0.091,,,,,,,,0.127,,,0.106,-0.051,,,-0.056,0,,,
CTSS (UniProt P25774),,,,0.052,,-0.07,-0.028,,,-0.054,,,0.053,-0.013,0.19,,,-0.089,-0.063,0.15
DDX27 (UniProt Q96GQ7),,-0.193,-0.051,0.21,0.3,-0.313,-0.151,,-0.146,0.002,0.04,0.198,0.123,-0.106,-0.103,0.087,0.326,-0.218,-0.093,-0.039
"DDX46, A0A0C4DG89",,0.151,-0.322,,0.032,,,,0.242,,,-0.177,,,,-0.288,-0.148,,,
EIF3J isoform 2 (UniProt O75822),-0.033,-0.101,-0.016,0.017,-0.013,,,0.078,0.1,-0.094,-0.197,-0.102,0.023,-0.041,,-0.11,0.002,,,
DYNC1I2 isoform 2 (UniProt Q13409),-0.038,,,,,-0.311,-0.067,0.177,0.067,0.181,0,-0.037,,-0.206,0.094,-0.154,-0.127,-0.035,,
EPHX2 (UniProt E5RI53),-0.17,,,,,,,,,,,,,,,,-0.058,,,
FAM135A (UniProt Q9P2D6),,0.054,-0.138,,-0.054,,,,,0.069,,,-0.024,-0.03,,,-0.088,,,
ENTPD7 (UniProt Q9NQZ7),-0.165,-0.104,-0.17,-0.235,0.056,,,0.163,0.097,0.024,,-0.052,,0.236,0.131,-0.357,-0.098,-0.138,,
